# Compound activity (PubChem)
# TbREL1 inh: TbREL1 inhibition, primary screen; TbREL1 RNA ligation, FRET fluorescence; inhibition, % at 9.66 µM; actives 0.49% (n = 89,000); AID 1117264;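 active = inhibition above the mean inhibition across all screened compounds plus 3 SD, cut at about 11% in these data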;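 also: 0% = plate median of test wells and 100% = NSC42067 control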
# Target sequence (P86926 whole entry, looked up): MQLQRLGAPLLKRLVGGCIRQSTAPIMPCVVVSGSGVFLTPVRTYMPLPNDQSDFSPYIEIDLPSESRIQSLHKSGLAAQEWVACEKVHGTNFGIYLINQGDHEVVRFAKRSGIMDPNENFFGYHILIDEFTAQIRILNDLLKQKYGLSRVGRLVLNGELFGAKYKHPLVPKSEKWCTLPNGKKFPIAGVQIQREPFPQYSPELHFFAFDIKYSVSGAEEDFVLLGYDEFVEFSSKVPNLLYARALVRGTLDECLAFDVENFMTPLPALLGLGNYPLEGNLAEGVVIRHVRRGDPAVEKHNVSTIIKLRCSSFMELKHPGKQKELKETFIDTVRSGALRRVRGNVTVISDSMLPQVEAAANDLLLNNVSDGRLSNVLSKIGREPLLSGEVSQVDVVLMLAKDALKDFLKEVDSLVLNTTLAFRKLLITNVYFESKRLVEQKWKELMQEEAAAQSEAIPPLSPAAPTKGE
# TbREL1 conf: TbREL1 inhibition, confirmation; inhibition, % at 9.66 µM; TbREL1 RNA ligation, FRET fluorescence; shares compounds with TbREL1 inh; AID 1117282; actives 37% (n = 390);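 active = mean inhibition across replicates above a set limit taken from the earlier primary screen, cut at about 11% in these data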;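 also: 0% = REL1 with substrate and DMSO and 100% = REL1 plus control inhibitor NSC42067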
# * hit, by the source's call. The entries come from a sample that favours hits as a whole.
SMILES,TbREL1 inh,others
O=C(CSc1nnc(-c2cccnc2)n1-c1ccc(Cl)cc1)c1ccc2ccccc2c1,-3.0,
O=C(CN(Cc1ccc(F)cc1)C(=O)CNS(=O)(=O)c1ccc(F)cc1)NCc1ccco1,-3.8,
C=CCNCCCCOc1c(Cl)cc(C)cc1Br,7.1,
O=C(Cc1csc(N2CCOCC2)n1)N/N=C/c1ccc(O)c(O)c1O,12.1*,TbREL1 conf=35.4*
CC(=O)NS(=O)(=O)c1ccc(NC(=O)/C=C/c2ccco2)cc1,14.8*,TbREL1 conf=12.3*
O=C(NCc1ccccc1CN1CCCC1)c1cc2cc(Cl)ccc2o1,12.1*,TbREL1 conf=4.2
COc1ccc(CC(N)c2csc(NC(=O)Nc3cccc(C(F)(F)F)c3)n2)cc1 (stereo unspecified),4.6,
O=C(Cc1ccccc1)NCCN1CCCC1,-0.5,
O=C(O)COc1ccccc1C=NNC(=O)Cc1cc(=O)[nH][nH]1,2.2,
O=C(c1ccccc1-c1nc(-c2ccccc2)no1)N1CCOCC1,-0.8,
CCOC(=O)C1=C(C)N(C)C(=O)NC1c1cccc([N+](=O)[O-])c1 (stereo unspecified),-0.7,
CCOC(=O)[C@]12CCCC=C1N(CCCOC)C(=O)[C@@H]2CC(=O)NCc1cccc2ccccc12,-4.3,
CN1CCN(c2ccc(NC(=O)c3cccs3)cc2)CC1,5.2,
O=C(c1ccccc1-c1nc(-c2ccc(F)cc2)no1)N1CCCC1,-0.8,
Cc1nc2ccc(NC(=O)c3c(Cl)cccc3Cl)cc2c(=O)[nH]1,7.2,
COc1cc(C(=O)/C=C/c2cccnc2)c([N+](=O)[O-])cc1OC,2.0,
CN=c1scc(C)n1/N=C/c1ccc(O)c(O)c1O,27.9*,TbREL1 conf=37.9*
O=[N+]([O-])c1ccc(COc2ccccc2CO)cc1,-0.6,
COC[C@H]1CCCN1c1ccc2c(c1)OCCCN(C1CC1)S2(=O)=O,-3.4,
CCCCNS(=O)(=O)/C=C/c1ccccc1CCNC(=O)OC(C)(C)C,1.8,
CCn1c(COc2ccc(C)cc2)nnc1SCC(=O)Nc1ccccc1-c1ccccc1,-0.5,
CCOC(=O)Cc1nnc(NC(=O)c2ncn[nH]2)s1,11.4*,TbREL1 conf=7.4
COc1ccc(-n2c(SCC(=O)Nc3ccc4cn[nH]c4c3)nnc2-c2ccccc2)cc1,-2.6,
FC(F)(F)Oc1cccc(Cn2ccc3ccc(-c4ccc5ccn(Cc6ccccc6)c5c4)cc32)c1,-3.8,
CCOc1ccc(-n2c(SCC(=O)Nc3ccc(OCc4ccccc4)cc3)nnc2-c2ccc(Cl)cc2)cc1,-4.6,
SMILES,TbREL1 inh,others
Cn1c(SCC(=O)c2ccc(-c3ccccc3)cc2)nnc1-c1ccco1,2.8,
O=C(Cn1c(-c2cncs2)nc2ccccc21)N1CCOCC1,0.4,
CN1CC(O)([C@H](Cc2ccccc2)NC(=O)OC(C)(C)C)OCC1C(=O)NCc1cccc2ccccc12 (stereo partly specified),11.1*,TbREL1 conf=-3.2
CC(C)NC(=O)C1CCN(c2cncnc2)CC1,3.7,
CCCCCCSc1ccc(-c2nc3ccc(Cl)cn3c2NCCCC)cc1OC,-0.9,
COc1ccccc1C(CC(=O)c1ccccc1)C(=O)c1ccccc1 (stereo unspecified),11.1*,TbREL1 conf=-1.1
COc1ccc(C(=O)N2CCC[C@@H]2C(=O)N2CCC[C@@H]2C(=O)NCc2ccccc2)cc1F,1.7,
COC(=O)C1=C(C)N(Cc2ccccc2)C(=S)NC1c1cccc(OC)c1 (stereo unspecified),-5.1,
O=c1c2c3c(sc2nc2n1CCCCC2)CCC3,4.0,
CCCN1CCCCC(NC(=O)c2ccc(F)c(F)c2)C1=O (stereo unspecified),2.0,
O=C(CCN1CCOCC1)N/N=C/c1cc(Br)cc(Br)c1O,2.5,
CCOC(=O)Cc1nnc(NC(=O)COc2ccc(C)cc2)s1,0.4,
